{"source": "ChEMBL document CHEMBL1157539", "about": "“Thousands of chemical starting points for antimalarial lead identification” (Nature, 2010)", "data": [{"test_system": "HepG2", "assay": "GSK_TCMDC: Percent inhibition of human HepG2 cell line. Test compounds present at 10uM.", "assay_type": "functional", "units": {"Inhibition": "%"}, "values": [{"smiles": "COC(=O)c1cccc(CNCc2ccc(-c3ccc(-c4nc5cc(F)ccc5[nH]4)cc3)cc2)c1.O=C(O)C(F)(F)F", "Inhibition": 8}, {"smiles": "O=C(O)C(F)(F)F.c1ccc(CCNCc2ccc(-c3cccc(-c4nc5ccccc5[nH]4)c3)cc2)nc1", "Inhibition": 36}, {"smiles": "Cc1cc(N[C@@H](Cc2ccccc2)C(=O)NCCc2ccccc2)nc(NCC2CCCCC2)n1.O=C(O)C(F)(F)F", "Inhibition": 24}, {"smiles": "Cc1ccc2[nH]c(-c3cc(-c4cccc(C#N)c4)cnc3N)nc2c1.O=C(O)C(F)(F)F", "Inhibition": 40}, {"smiles": "O=C(c1ccc(-c2ccc(-c3nc4ccccc4[nH]3)s2)cc1)N1CCCCC1CN1CCC(O)C1", "note": "(stereo not given)", "Inhibition": 18}, {"smiles": "COCc1cc(C)nc2sc(C(=O)Nc3cc(C(C)(C)C)ccc3O)c(N)c12", "Inhibition": 0}, {"smiles": "Cn1c2c(c3ccccc31)CN(CCC1(c3ccc(Cl)c(Cl)c3)CN(C(=O)Cc3ccccc3)CCO1)CC2", "note": "(stereo not given)", "Inhibition": 22}, {"smiles": "O=C(Nc1ccc(OC2CCN(Cc3ccc(F)cc3)CC2)c(Cl)c1)c1ccsc1.O=C(O)C(F)(F)F", "Inhibition": 5}, {"smiles": "O=C(/C=C/c1ccc(Cl)c(Cl)c1)NCCCCN1CCCN(C(=O)Nc2ccc(Cl)c(Cl)c2)CC1", "Inhibition": 22}, {"smiles": "CC(C)(C)c1ccc(CN2CCC(NC(=O)c3ccc(-c4cccc(C(F)(F)F)c4)s3)CC2)cc1.O=C(O)C(F)(F)F", "Inhibition": 97}, {"smiles": "CC(C)Nc1nc(NC2CCCCC2)nc(N2CCCCCCC2)n1", "Inhibition": 13}, {"smiles": "Br.CC1(C)NC(N)=NC(=N)N1OCCCOc1ccc(N)cc1", "Inhibition": 66}, {"smiles": "CC(C)NCc1cccc(-c2ccc(-c3nc4cc(C(F)(F)F)ccc4[nH]3)cc2)c1.O=C(O)C(F)(F)F", "Inhibition": 7}, {"smiles": "O=C(c1cccc(-c2cccc(-c3nc4cc(F)ccc4[nH]3)c2)c1)N1CCCCC1CN1CCC(O)C1", "note": "(stereo not given)", "Inhibition": 36}, {"smiles": "NS(=O)(=O)c1cncc(-c2ccc3nccc(-c4cn[nH]c4)c3n2)c1", "Inhibition": 33}, {"smiles": "Cc1n[nH]c2cc(F)c(-c3cc(OC[C@@H](N)Cc4ccccc4)cnc3-c3ccoc3)cc12.O=C(O)C(F)(F)F", "Inhibition": 22}, {"smiles": "O=C(COc1ccc(F)cc1)NC1CCN(c2ccnc3cc(Cl)ccc23)C1.O=C(O)C(F)(F)F", "note": "(stereo not given)", "Inhibition": 24}, {"smiles": "Cc1ccc2c(=O)cc(CCc3cccc(F)c3F)n(CC(=O)N(Cc3ccc(-c4ccc(C(F)(F)F)cc4)cc3)C3CCN(C(C)C)CC3)c2n1.O=C(O)C(O)C(O)C(=O)O", "Inhibition": 58}, {"smiles": "COc1ccc(NC(=O)NC2CCN(CCCCCNC(=O)/C=C/c3ccc(Cl)c(Cl)c3)CC2)cc1", "Inhibition": 5}, {"smiles": "CC(C)(C)c1ccc(S(=O)(=O)Nc2cc(Cl)ccc2Cn2ccc(N3CCNCC3)nc2=O)cc1.O=C(O)C(F)(F)F", "Inhibition": 0}, {"smiles": "C#CC[C@@H](NC(N)=O)C(=O)O", "Inhibition": 1}, {"smiles": "CC1(C)N=C(N)N=C(N)N1OCc1ccc2c(c1)OCO2", "Inhibition": 66}, {"smiles": "COc1ccc(-c2cccc(NC(=O)c3ccc(C#N)cc3)c2)cc1CN(C)CCN(C)C.O=C(O)C(F)(F)F", "Inhibition": 14}, {"smiles": "CC(C)NCc1ccc(-c2ccc(-c3nc4cc(C(F)(F)F)ccc4[nH]3)cc2)cc1.O=C(O)C(F)(F)F", "Inhibition": 16}, {"smiles": "COc1ccc(-c2ccc(NC(=O)c3cccc(Cl)c3)cc2)cc1CN1CCC(O)CC1.O=C(O)C(F)(F)F", "Inhibition": 15}, {"smiles": "CCNc1cc(C(=O)N[C@@H](Cc2ccco2)[C@H](O)CNC2CCCCC2)cc(N2CCCCS2(=O)=O)c1.Cl", "Inhibition": 14}, {"smiles": "CN1CCN(CCCN(C(=O)Nc2cc(C(F)(F)F)cc(C(F)(F)F)c2)c2ccccc2Cc2ccccc2)CC1", "Inhibition": 35}, {"smiles": "O=C(NCCN1CCCC1)c1cccc(-c2ccc(-c3nc4cc(F)ccc4[nH]3)cc2)c1", "Inhibition": 33}, {"smiles": "O=C(Nc1cccc(CN2CCCN(Cc3cccc(O)c3)CC2)c1)c1cc2ccccc2s1.O=C(O)C(F)(F)F", "Inhibition": 15}, {"smiles": "O=C(O)C(F)(F)F.O=S(=O)(NCCN1CCCC1)c1ccc(-c2cccc(CNCc3ccccc3)c2)s1", "Inhibition": 44}, {"smiles": "COc1cccc(CN2CCC(C(=O)Nc3ccc(-c4nc5ccccc5[nH]4)cc3)CC2)c1", "Inhibition": 9}, {"smiles": "N#Cc1ccc2[nH]cc(-c3cn4cc(SC5CCCC5)ccc4n3)c2c1", "Inhibition": 1}, {"smiles": "Cc1cccc(-c2cccc3c(NC(=O)N4CCc5cc6nccc(N7CCN8CCC[C@H]8C7)c6cc54)cccc23)n1.Cl", "Inhibition": 14}, {"smiles": "Cc1ccnc(NC(c2cccc(OCc3ccccc3)c2)c2ccc3cccnc3c2O)c1", "note": "(stereo not given)", "Inhibition": 26}, {"smiles": "COC(=O)c1c(NC(=O)c2cccc(C(F)(F)F)c2)sc2c1CCN(Cc1ccccc1)C2.Cl", "Inhibition": 9}, {"smiles": "COc1cc(NCC2(CNCc3cn(Cc4ccccc4)c4ccccc34)CCCCC2)nc2ccccc12.Cl", "Inhibition": 65}, {"smiles": "Br.CC1(C)NC(N)=NC(=N)N1OCCCOc1ccccc1N", "Inhibition": 70}, {"smiles": "O=C(O)C(F)(F)F.c1ccc(C(c2ccccc2)N2CCC(NCc3ccc(OCCCN4CCCCC4)cc3)CC2)cc1", "Inhibition": 74}, {"smiles": "Fc1ccc(-c2cc3ncnc(N4CCN(CCN5CCCC5)CC4)c3s2)cc1", "Inhibition": 25}, {"smiles": "Cc1cccc(CN2CCCN(Cc3cccc(C(=O)Nc4ccc(C(C)(C)C)cc4)c3)CC2)c1.O=C(O)C(F)(F)F", "Inhibition": 98}]}]}
